# Experimental data published in PubChem BioAssay AID1159580 (chemical genetic matrix, 2015).
# “And” between values parts separate entries of the source, which are not always exact repeats. Equal entries are not always repeated. About 2,000 (36%) of roughly 5,500 compounds were called active. Roughly 18% stayed inconclusive and do not appear here. This is one part of the list. Unmarked numbers belong to inactive results. No stated cut-off is given here; in the data, active means normalized growth mostly below about 0.91 (no sharp cut-off); inconclusive means no clear call, values can overlap the other calls; inactive means mostly above about 0.92.
# Experiment: chemical genetic growth profiling, strain panel (AID 1159580);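 further: tested at 20 µM; growth read once vehicle control cultures reached saturation at 30 °C; 1 = growth at the plate median or of vehicle wells; lower values mean less growth of the strain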
# Conditions: S. cerevisiae deletion strains, growth OD
structure (smiles),measurement,setting,value
CC1(C)CC[C@]2(C(=O)O)CC[C@]3(C)C(=CCC4[C@@]5(C)CC[C@H](O)[C@@](C)(CO)C5CC[C@]43C)C2C1 (stereo partly drawn),normalized growth,"locus YAL021C, strain ccr4, active compounds read low",1
same,normalized growth,"locus YAL026C, strain drs2, active compounds read low",1.02
same,normalized growth,"locus YAL030W, strain snc1, active compounds read low",1.02
same,normalized growth,"locus YBL061C, strain skt5, active compounds read low",1.01
same,normalized growth,"locus YBR009C, strain hhf1, active compounds read low",1.02
same,normalized growth,"locus YBR021W, strain FUR4, active compounds read low",1.11
same,normalized growth,"locus YBR023C, strain chs3, active compounds read low",1.02
same,normalized growth,"locus YBR171W, strain sec66, active compounds read low",1.04
same,normalized growth,"locus YBR229C, strain ROT2, active compounds read low",1.02
same,normalized growth,"locus YBR231C, strain swc5, active compounds read low",1.02
same,normalized growth,"locus YBR279W, strain paf1, active compounds read low",1.02
same,normalized growth,"locus YCL011C, strain gbp2, active compounds read low",1.03
same,normalized growth,"locus YCL016C, strain dcc1, active compounds read low",1.03
same,normalized growth,"locus YCL029C, strain bik1, active compounds read low",0.977
same,normalized growth,"locus YCL061C, strain MRC1, active compounds read low",1.02
same,normalized growth,"locus YCL069W, strain vba3, active compounds read low",1.03
same,normalized growth,"locus YCR088W, strain abp1, active compounds read low",1.02
same,normalized growth,"locus YDL005C, strain med2, active compounds read low",1.04
same,normalized growth,"locus YDL035C, strain GPR1, active compounds read low",1.04
same,normalized growth,"locus YDL040C, strain nat1, active compounds read low",1.05
same,normalized growth,"locus YDL074C, strain BRE1, active compounds read low",0.981
same,normalized growth,"locus YDL101C, strain DUN1, active compounds read low",1.02
same,normalized growth,"locus YDL134C, strain PPH21, active compounds read low",1.1
same,normalized growth,"locus YDL185W, strain tfp1, active compounds read low",0.946
same,normalized growth,"locus YDL192W, strain arf1, active compounds read low",0.99
same,normalized growth,"locus YDR001C, strain nth1, active compounds read low",1.02
same,normalized growth,"locus YDR069C, strain doa4, active compounds read low",1.03
same,normalized growth,"locus YDR101C, strain arx1, active compounds read low",1.01
same,normalized growth,"locus YDR137W, strain rgp1, active compounds read low",1.04
same,normalized growth,"locus YDR159W, strain sac3, active compounds read low",1.04
same,normalized growth,"locus YDR162C, strain NBP2, active compounds read low",1.07
same,normalized growth,"locus YDR195W, strain ref2",1.08
same,normalized growth,"locus YDR297W, strain sur2, active compounds read low",1.03
same,normalized growth,"locus YDR318W, strain mcm21, active compounds read low",0.999
same,normalized growth,"locus YDR334W, strain swr1, active compounds read low",1.03
same,normalized growth,"locus YDR335W, strain msn5, active compounds read low",1.02
same,normalized growth,"locus YDR388W, active compounds read low",0.994
same,normalized growth,"locus YDR392W, strain spt3, active compounds read low",1.01
same,normalized growth,"locus YDR502C, strain sam2, active compounds read low",0.999
same,normalized growth,"locus YEL003W, strain gim4, active compounds read low",1.02
same,normalized growth,"locus YEL037C, strain rad23, active compounds read low",1.02
same,normalized growth,"locus YEL061C, strain CIN8 (second series), active compounds read low",1.02
same,normalized growth,"locus YEL061C, strain CIN8, active compounds read low",1
same,normalized growth,"locus YER015W, strain faa2, active compounds read low",1.02
same,normalized growth,"locus YER016W, strain bim1, active compounds read low",1.03
same,normalized growth,"locus YER110C, active compounds read low",0.987
same,normalized growth,"locus YER111C, strain swi4, active compounds read low",1.02
same,normalized growth,"locus YER155C, strain BEM2 (second series), active compounds read low",1.03
same,normalized growth,"locus YER155C, strain BEM2, active compounds read low",1.01
same,normalized growth,"locus YER167W, strain BCK2, active compounds read low",1.02
same,normalized growth,"locus YFR010W, strain ubp6, active compounds read low",1.02
same,normalized growth,"locus YGL078C, strain dbp3, active compounds read low",0.994
same,normalized growth,"locus YGL086W, strain mad1, active compounds read low",1.24 [resistant] (active)
same,normalized growth,"locus YGL167C, strain pmr1, active compounds read low",1.03
same,normalized growth,"locus YGL173C, strain kem1, active compounds read low",1.03
same,normalized growth,"locus YGL227W, strain vid30, active compounds read low",1.03
same,normalized growth,"locus YGL240W, strain doc1, active compounds read low",1.01
same,normalized growth,"locus YGL248W, strain PDE1, active compounds read low",1.03
same,normalized growth,"locus YGL253W, strain hxk2, active compounds read low",1.02
same,normalized growth,"locus YGR078C, strain PAC10, active compounds read low",1.03
same,normalized growth,"locus YGR135W, strain pre9, active compounds read low",1.01
same,normalized growth,"locus YGR229C, strain SMI1, active compounds read low",1.02
same,normalized growth,"locus YGR252W, strain gcn5, active compounds read low",1.02
same,normalized growth,"locus YHR013C, strain ard1, active compounds read low",1.06
same,normalized growth,"locus YHR027C, strain rpn1, active compounds read low",1.02
same,normalized growth,"locus YHR030C, strain SLT2, active compounds read low",0.989 and 1.03
same,normalized growth,"locus YHR079C, strain IRE1 (second series), active compounds read low",0.999
same,normalized growth,"locus YHR079C, strain IRE1, active compounds read low",1.02
same,normalized growth,"locus YHR094C, strain hxt1, active compounds read low",1
same,normalized growth,"locus YHR129C, strain ARP1, active compounds read low",1
same,normalized growth,"locus YHR142W, strain chs7, active compounds read low",1.03
same,normalized growth,"locus YHR200W, strain rpn10, active compounds read low",1.01
same,normalized growth,"locus YIL066C, strain RNR3, active compounds read low",1.03
same,normalized growth,"locus YIL073C, strain SPO22, active compounds read low",1
same,normalized growth,"locus YIL125W, strain kgd1, active compounds read low",0.99
same,normalized growth,"locus YIR030C, strain dcg1, active compounds read low",1.04
same,normalized growth,"locus YJL092W, strain hpr5, active compounds read low",1.03
same,normalized growth,"locus YJL095W, strain BCK1 (second series), active compounds read low",1.02
same,normalized growth,"locus YJL095W, strain BCK1, active compounds read low",1.04 and 0.98
same,normalized growth,"locus YJL115W, strain asf1, active compounds read low",1.03
same,normalized growth,"locus YJL129C, strain trk1, active compounds read low",1.02
same,normalized growth,"locus YJL134W, strain LCB3, active compounds read low",0.995
same,normalized growth,"locus YJL154C, strain vps35, active compounds read low",1.02
same,normalized growth,"locus YJL164C, strain tpk1, active compounds read low",1.05
same,normalized growth,"locus YJL166W, strain qcr8, active compounds read low",1.02
same,normalized growth,"locus YJL168C, strain set2, active compounds read low",0.998
same,normalized growth,"locus YJL187C, strain SWE1 (second series), active compounds read low",1.02
same,normalized growth,"locus YJL187C, strain SWE1, active compounds read low",1.04
same,normalized growth,"locus YJR043C, strain POL32, active compounds read low",1.03
same,normalized growth,"locus YJR066W, strain TOR1, active compounds read low",0.977
same,normalized growth,"locus YKL085W, strain MDH1 (second series), active compounds read low",1.16 [resistant] (active)
same,normalized growth,"locus YKL085W, strain MDH1, active compounds read low",1.16 [resistant] (active)
same,normalized growth,"locus YKL160W, strain elf1, active compounds read low",1.02
same,normalized growth,"locus YKL190W, strain CNB1, active compounds read low",1.02
same,normalized growth,"locus YKR001C, strain vps1, active compounds read low",0.996
same,normalized growth,"locus YKR026C, strain gcn3, active compounds read low",1.03
same,normalized growth,"locus YKR091W, strain srl3, active compounds read low",1.03
same,normalized growth,"locus YLL001W, strain dnm1, active compounds read low",1.02
same,normalized growth,"locus YLL026W, active compounds read low",1.02
same,normalized growth,"locus YLL041C, strain sdh2, active compounds read low",1.12 [resistant] (active)
same,normalized growth,"locus YLR027C, strain aat2, active compounds read low",1.02
same,normalized growth,"locus YLR039C, strain RIC1, active compounds read low",1.04
same,normalized growth,"locus YLR058C, strain SHM2, active compounds read low",1.01
same,normalized growth,"locus YLR102C, strain apc9, active compounds read low",0.991
same,normalized growth,"locus YLR113W, strain HOG1, active compounds read low",0.929
same,normalized growth,"locus YLR221C, strain rsa3, active compounds read low",1.02
same,normalized growth,"locus YLR258W, strain gsy2, active compounds read low",1.02
same,normalized growth,"locus YLR262C, strain YPT6 (second series), active compounds read low",1.03
same,normalized growth,"locus YLR262C, strain YPT6, active compounds read low",1.09
same,normalized growth,"locus YLR268W, strain sec22, active compounds read low",1.01
same,normalized growth,"locus YLR320W, strain mms22, active compounds read low",1.03
same,normalized growth,"locus YLR330W, strain CHS5, active compounds read low",0.994
same,normalized growth,"locus YLR342W, strain FKS1 (second series), active compounds read low",1.05
same,normalized growth,"locus YLR342W, strain FKS1, active compounds read low",1.03
same,normalized growth,"locus YLR357W, strain rsc2, active compounds read low",1.01
same,normalized growth,"locus YLR370C, strain arc18, active compounds read low",1.02
same,normalized growth,"locus YLR371W, strain rom2, active compounds read low",0.958
same,normalized growth,"locus YLR384C, strain iki3, active compounds read low",1.01
same,normalized growth,"locus YLR418C, strain cdc73, active compounds read low",1.02
same,normalized growth,"locus YML016C, strain PPZ1, active compounds read low",1.01
same,normalized growth,"locus YML032C, strain rad52, active compounds read low",0.998
same,normalized growth,"locus YML120C, strain ndi1, active compounds read low",1.02
same,normalized growth,"locus YML124C, strain tub3, active compounds read low",0.996
same,normalized growth,"locus YMR058W, strain fet3, active compounds read low",1.03
same,normalized growth,"locus YMR078C, strain ctf18, active compounds read low",0.991
same,normalized growth,"locus YMR125W, strain sto1, active compounds read low",1.03
same,normalized growth,"locus YMR129W, active compounds read low",1.02
same,normalized growth,"locus YMR205C, strain PFK2, active compounds read low",1.03
same,normalized growth,"locus YMR223W, strain ubp8, active compounds read low",1
same,normalized growth,"locus YMR231W, strain pep5, active compounds read low",1.01
same,normalized growth,"locus YMR307W, strain GAS1, active compounds read low",0.931
same,normalized growth,"locus YNL067W, strain RPL9B, active compounds read low",1.04
same,normalized growth,"locus YNL071W, strain lat1, active compounds read low",1.02
same,normalized growth,"locus YNL128W, strain TEP1, active compounds read low",0.996
same,normalized growth,"locus YNL183C, strain NPR1, active compounds read low",0.878
same,normalized growth,"locus YNL209W, strain ssb2, active compounds read low",1.01
same,normalized growth,"locus YNL233W, strain BNI4, active compounds read low",1.03
same,normalized growth,"locus YNL248C, strain rpa49, active compounds read low",1.02
same,normalized growth,"locus YNL250W, strain rad50, active compounds read low",0.991
same,normalized growth,"locus YNL271C, strain bni1, active compounds read low",0.983
same,normalized growth,"locus YNL298W, strain CLA4, active compounds read low",0.992
same,normalized growth,"locus YNL307C, strain MCK1, active compounds read low",1.01
same,normalized growth,"locus YNL322C, strain KRE1 (second series), active compounds read low",1.02
same,normalized growth,"locus YNR049C, strain mso1, active compounds read low",1.02
same,normalized growth,"locus YNR052C, strain pop2, active compounds read low",0.997
same,normalized growth,"locus YOL012C, strain htz1",0.926
same,normalized growth,"locus YOL147C, strain pex11, active compounds read low",1
same,normalized growth,"locus YOR001W, strain rrp6, active compounds read low",1.01
same,normalized growth,"locus YOR061W, strain CKA2, active compounds read low",0.998
same,normalized growth,"locus YOR069W, strain VPS5, active compounds read low",1.01
same,normalized growth,"locus YOR070C, strain gyp1, active compounds read low",1
same,normalized growth,"locus YOR080W, strain dia2, active compounds read low",1.03
same,normalized growth,"locus YOR083W, strain WHI5, active compounds read low",1.02
same,normalized growth,"locus YOR106W, strain vam3, active compounds read low",1.04
same,normalized growth,"locus YOR136W, strain idh2, active compounds read low",0.999
same,normalized growth,"locus YOR144C, strain elg1, active compounds read low",1
same,normalized growth,"locus YOR184W, strain ser1, active compounds read low",1.01
same,normalized growth,"locus YOR231W, strain MKK1, active compounds read low",1.02
same,normalized growth,"locus YOR265W, strain rbl2, active compounds read low",1.01
same,normalized growth,"locus YOR270C, strain vph1, active compounds read low",1.05
same,normalized growth,"locus YOR290C, strain snf2, active compounds read low",1.03
same,normalized growth,"locus YOR316C, strain cot1, active compounds read low",0.989
same,normalized growth,"locus YPL051W, strain arl3, active compounds read low",1.01
same,normalized growth,"locus YPL078C, strain atp4, active compounds read low",1.02
same,normalized growth,"locus YPL106C, strain sse1, active compounds read low",1.04
same,normalized growth,"locus YPL240C, strain hsp82, active compounds read low",1.02
same,normalized growth,"locus YPL241C, strain CIN2, active compounds read low",0.999
same,normalized growth,"locus YPL256C, strain CLN2, active compounds read low",1.01
same,normalized growth,"locus YPR119W, strain clb2, active compounds read low",0.999
same,normalized growth,"locus YPR141C, strain kar3, active compounds read low",0.986
same,normalized growth,"locus YPR163C, strain tif3, active compounds read low",1
same,normalized growth,"locus YPR167C, strain met16, active compounds read low",0.996
same,normalized growth,"strain wtn01, active compounds read low",0.997
